Test results reported in PubChem BioAssay (NCI).
About 83,000 compounds went through this panel and 20% of them were active in at least one assay; those are over-represented in the sample as a whole.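 48-hour exposure, single concentration, 96-well plates; percent growth endpoint where 0 means no net growth. Active: below 10.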 Unmarked numbers belong to inactive results. The source made the active and inactive calls.

How the values were obtained:
Test in all cases: NCI-60 one-dose screen, 48 h (100 = growth as untreated, 0 = no growth, -100 = all killed)
Conditions in all cases: 10 µM unless noted
SK-MEL-2 melanoma = test system: SK-MEL-2 melanoma
EKVX NSCLC = test system: EKVX NSCLC
SN12C renal = test system: SN12C renal
UO-31 renal = test system: UO-31 renal
TK-10 renal = test system: TK-10 renal
ACHN renal = test system: ACHN renal
CAKI-1 renal = test system: CAKI-1 renal
A498 renal = test system: A498 renal
CCRF-CEM leukemia = test system: CCRF-CEM leukemia
MOLT-4 leukemia = test system: MOLT-4 leukemia
SR leukemia = test system: SR leukemia
RPMI-8226 leukemia = test system: RPMI-8226 leukemia
OVCAR-8 ovarian = test system: OVCAR-8 ovarian
OVCAR-5 ovarian = test system: OVCAR-5 ovarian
OVCAR-4 ovarian = test system: OVCAR-4 ovarian
SK-OV-3 ovarian = test system: SK-OV-3 ovarian
IGROV1 ovarian = test system: IGROV1 ovarian
OVCAR-3 ovarian = test system: OVCAR-3 ovarian
HS 578T breast = test system: HS 578T breast
NCI/ADR-RES ovarian = test system: NCI/ADR-RES ovarian

Row | Structure (SMILES) | growth (SK-MEL-2 melanoma) | growth (EKVX NSCLC) | growth (SN12C renal) | growth (UO-31 renal) | growth (TK-10 renal) | growth (ACHN renal) | growth (CAKI-1 renal) | growth (A498 renal) | growth (CCRF-CEM leukemia) | growth (MOLT-4 leukemia) | growth (SR leukemia) | growth (RPMI-8226 leukemia) | growth (OVCAR-8 ovarian) | growth (OVCAR-5 ovarian) | growth (OVCAR-4 ovarian) | growth (SK-OV-3 ovarian) | growth (IGROV1 ovarian) | growth (OVCAR-3 ovarian) | growth (HS 578T breast) | growth (NCI/ADR-RES ovarian)
1 | C#CCOc1cc(N(CC)CC)ccc1C(C(=O)NC(C)(C)C)N(C(=O)C1CCc2cc(F)ccc2O1)c1ccc(Br)cc1 (stereo not given) | 110% | 55.3% | 76.9% | 51% | 116% | 83.2% | 58.7% | 135% | 63.6% | 21.8% | 54% | 44.7% | 89.3% | 87.1% | 82.3% | 95.3% | 80.2% | 107% | 88.3% | 89.4%
2 | Cc1cccc(NC(=O)CN2CCN(c3ncnc4c3cnn4-c3ccccc3)CC2)c1 | 80.2% | 85.9% | 83.4% | 54.9% | 130% | 79.9% | 82.9% | 98% | 76.7% | 75% | 55.9% | 75.2% | 96% | 94.7% | 91.4% | 99.7% | 83.9% | 98.9% | 88.2% | 89.4%
3 | C=C1CCC2C3(C)COC(c4cc(F)cc(F)c4)OC3CCC2(C)C1CC(O)C1=CCOC1=O (stereo not given) | 57.2% | 83.3% | 48.1% | 49.6% | 110% | 67.8% | 60.3% | 120% | 16.8% | 33.7% | 28.6% | 11% | 16.2% | 87% | 53.1% | 102% | 60.1% | 61.4% | 70.4% | 14.5%
4 | NS(=O)(=O)c1ccc(NNC(=O)CCC(=O)c2ccccc2)cc1 | 107% | 103% | 92.5% | 84% | 109% | 101% | 90.2% | 94.2% | 75.1% | 89.8% | 86.8% | 105% | 101% | 112% | 99.2% | 104% | 102% | 114% | 94.7% | 109%
5 | COc1ccc(CCC2c3c(cc4c(c3OC)OCO4)CCN2C)cc1 (stereo not given) | -62.7% (active) | -17.3% (active) | -18.6% (active) | -21.9% (active) | -14.7% (active) | -16.5% (active) | 0.732% (active) | 13.2% | 4.55% (active) | -4.81% (active) | -18.2% (active) | -28.5% (active) | -41.7% (active) | -16.5% (active) | 9.34% (active) | -37.6% (active) | -52.4% (active) | -21.2% (active) | 11% | -54.5% (active)
6 | Nc1nc(-c2ccccc2)c(N=Nc2ccc([N+](=O)[O-])cc2Cl)s1 | 43.4% | 89.2% | 83.7% | 94.9% | 172% | 79.1% | 81.2% | 73.6% | 78.7% | 79% | 136% | 53% | 78.5% | 107% | 80.4% | 82% | 86.3% | 74.8% | 85% | 89.6%
7 | Cn1cc(-c2nnc(N)nc2-c2c[nH]c3ccccc23)c2cccnc21 | 24.3% | 62.3% | 50.6% | 48% | 91.5% | 56.9% | 43.2% | 86.4% | 34.6% | 26.7% | 25.2% | 43.5% | 49.7% | 77.8% | 76.8% | 64.6% | 39.5% | 25.9% | 41.4% | 76.3%
8 | O=C(Cn1nc(-c2ccccc2)ccc1=O)N/N=C/c1ccc(N2CCOCC2)cc1 | 98.1% | 95.3% | 94.9% | 75.8% | 103% | 95.7% | 90.8% | 84% | 92.5% | 98.1% | 85.9% | 87.8% | 102% | 107% | 93.9% | 107% | 113% | 103% | 86.6% | 95.5%
9 | COc1ccc(C2=NN(c3ccccc3)C(c3ccc(OC)c(OCc4ccccc4)c3)C2)cc1OC (stereo not given) | 94.1% | 92.4% | 104% | 91.7% | 125% | 110% | 76.7% | 101% | 106% | 97% | 104% | 107% | 96.3% | 110% | 89.8% | 93.4% | 84.1% | 106% | 97.7% | 103%
10 | CCCSc1nc(Nc2ccc(S(N)(=O)=O)cc2)c(C#N)c(-c2cc(OC)c(OC)c(OC)c2)n1 | 43% | 36.6% | 20.4% | 2.53% (active) | 50.4% | 11.8% | 25.6% | 80.8% | 8.03% (active) | -35.8% (active) | 6.66% (active) | 3.5% (active) | 10.2% | 58.5% | 27.5% | 64.9% | 34.9% | 24.6% | 30.7% | 15.1%
11 | C#CCOc1ccc(/C=N/Nc2nc(-c3cc4cc(OC)ccc4oc3=O)cs2)cc1OC | 55.2% | 43.5% | 42.3% | 87.7% | 89.5% | 40.2% | 39.2% | 78.7% | 66.3% | 63.9% | 34.7% | 50.9% | 50.8% | 47% | 40.7% | 71% | 81% | 63.5% | 68.1% | 50.5%
12 | CCCCCCn1c(O)c(N=Nc2nc(-c3cc4ccccc4oc3=O)cs2)c2ccccc21 | 79.7% | 1.67% (active) | 63.8% | 75.1% | 90.4% | 81.4% | 58.9% | 88% | 5.68% (active) | 23.4% | 12% | 60.9% | 34.1% | -53.2% (active) | -48.2% (active) | 96.9% | -62.4% (active) | -94.9% (active) | 60.5% | 50.2%
13 | CC1(c2cc3cc(Cl)ccc3oc2=O)NC(=O)c2c(/C=C/C(=O)OC3CC4CCC3(C)C4(C)C)cccc2N1 (stereo not given) | 53.7% | 49.4% | 58.5% | 42.8% | 79.3% | 61.7% | 59.6% | 118% | 59.4% | 21.2% | 42.2% | 22% | 70.4% | 80.6% | 54.4% | 66.1% | 76.1% | 69% | 72.8% | 64%
14 | Cc1ccccc1[C@H]1C(C(=O)c2ccc(Cl)cc2)C2(N[C@@H]1c1ccccc1)C(=O)Nc1ccc(Cl)cc12 (stereo not given in full) | -64% (active) | -20.6% (active) | -95.4% (active) | 0.337% (active) | 9% (active) | -9.02% (active) | 8.92% (active) | 50% | -14.9% (active) | -17.5% (active) | -23.6% (active) | -11.8% (active) | -69.2% (active) | -55.8% (active) | 11.2% | 1.06% (active) | 2.05% (active) | -52.4% (active) | 6.9% (active) | -65.7% (active)
15 | C=C1CC[C@@H]2[C@]3(C)COC(c4cn[nH]c4-c4cccc(Br)c4)O[C@@H]3CC[C@@]2(C)[C@@H]1C/C=C1/C(=O)OCC1O (stereo not given in full) | -69.8% (active) | -62.3% (active) | -77.7% (active) | -100% (active) | -59.7% (active) | -100% (active) | -39.3% (active) | -93.7% (active) | -15.6% (active) | 12.2% | 12.7% | -6.49% (active) | -42.5% (active) | -76.2% (active) | 10.8% | -33% (active) | -60.2% (active) | -97.6% (active) | 5.38% (active) | -50.1% (active)
